# POLK inh – DNA polymerase kappa (human) inhibition; Q9UBT6; purified Pol kappa, fluorescent DNA synthesis assay, 10 min; Potency, µM (series often up to 107 µM), for the others: top-dose activity, negative = inhibition, hits mostly inhibitors; 0.53% of 400,000 active; further: potency means the concentration at half of the fitted maximal effect; on the % scale 0 is the no-effect control and ±100 the full control effect
# Target sequence (Q9UBT6 whole entry, looked up): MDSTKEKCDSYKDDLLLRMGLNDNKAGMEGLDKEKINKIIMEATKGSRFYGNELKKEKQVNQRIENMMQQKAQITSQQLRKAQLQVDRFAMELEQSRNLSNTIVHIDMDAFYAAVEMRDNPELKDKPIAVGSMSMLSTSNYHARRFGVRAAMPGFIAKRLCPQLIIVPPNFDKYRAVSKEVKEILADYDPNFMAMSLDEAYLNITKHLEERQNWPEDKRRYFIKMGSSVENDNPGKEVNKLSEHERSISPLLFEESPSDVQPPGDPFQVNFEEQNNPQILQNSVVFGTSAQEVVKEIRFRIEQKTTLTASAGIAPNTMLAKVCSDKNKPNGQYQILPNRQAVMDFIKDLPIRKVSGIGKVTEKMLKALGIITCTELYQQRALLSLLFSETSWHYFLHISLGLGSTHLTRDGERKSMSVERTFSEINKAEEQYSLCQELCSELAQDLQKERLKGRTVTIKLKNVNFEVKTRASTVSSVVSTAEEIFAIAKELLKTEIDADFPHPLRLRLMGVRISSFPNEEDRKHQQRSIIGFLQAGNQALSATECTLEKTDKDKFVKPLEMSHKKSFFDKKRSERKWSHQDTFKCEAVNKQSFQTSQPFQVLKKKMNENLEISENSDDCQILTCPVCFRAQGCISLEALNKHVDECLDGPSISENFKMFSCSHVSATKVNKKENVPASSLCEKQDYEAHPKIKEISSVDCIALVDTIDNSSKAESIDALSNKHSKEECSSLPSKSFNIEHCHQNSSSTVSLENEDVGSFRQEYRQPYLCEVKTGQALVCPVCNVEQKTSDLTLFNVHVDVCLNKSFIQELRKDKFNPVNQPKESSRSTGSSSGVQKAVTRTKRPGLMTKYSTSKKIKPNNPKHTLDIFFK
#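 50 nM final substrate added after 15 min RT preincubation of 10 nM Pol kappa with compound; fluorescence read at 0 and 10 min.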
# POLH inh – blocks human DNA polymerase eta activity | Q9Y253 | recombinant Pol eta, fluorescent DNA replication assay | Potency, µM (doses to about 114 µM), inactives show top-dose activity change, negative = inhibition, hits mostly inhibitors | 1.2% of 390,000 active | AID 588591; further: potency means the concentration at half of the fitted maximal effect; on the % scale 0 is the no-effect control and ±100 the full control effect
#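 Pol eta at 10 nM preincubated with compounds 15 min at room temperature; reaction started with fluorescent substrate (50 nM final) and read kinetically at 0 and 10 min.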
# POLI inh – blocks human DNA polymerase iota activity; Q9UNA4; Pol iota fluorescent replication assay, 10 min; Potency, µM (doses to about 115 µM), for the others: at the top dose activity, negative = inhibition, hits mostly inhibitors; 1% of 390,000 active; further: potency means the concentration at half of the fitted maximal effect
#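 Fluorescent replication assay read twice, at 0 min and 10 min after adding 50 nM (final) substrate. Enzyme (10 nM) and compounds were first incubated 15 min at room temperature; enzyme-free buffer wells were negative controls.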
# PI5P4K alpha inh – blocks human PI5P4K alpha kinase activity. AID 652105. PI5P4Kalpha enzyme, ADP-Glo luminescence, 60 min; active compounds read low. max response, %. 1.2% of 330,000 active. P48426; active means max response of -50% or lower; inconclusive means between -30% and -50%; inactive means -30% or higher; further: value at the top dose of about 77 µM; on the % scale 0 is the no-effect control and ±100 the full control effect
#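 PI5P4Kalpha ADP-Glo assay; 5 microM ATP final; 60 min RT reaction; HEPES pH 7.4/EGTA/CHAPS, 5% DMSO; controls lacking substrate or enzyme; luminescent end-point.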
# WRN helicase inh – WRN helicase (human) inhibition. Q14191. WRN helicase unwinding, fluorescent forked duplex, kinetic. Potency, µM (highest dose often 114 µM), for inactives: top-dose activity change, negative = inhibition, most hits filed as inhibitors. 0.46% of 360,000 active. AID 651768; further: potency means the concentration at half of the fitted maximal effect; on the % scale 0 is the no-effect control and ±100 the full control effect; nearly all actives have a fitted effect of over 55% in size
#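 WRN at 20 nM final preincubated with compound 15 min at room temperature; reaction started with 100 nM fluorophore/quencher forked duplex oligonucleotide and 2 mM ATP final. Unwinding followed kinetically by red fluorescence (ex 525, em 598 nm).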
# POLB inh – inhibitors of human DNA polymerase beta; Potency, µM (doses to about 114 µM), for the others: top-dose activity change, negative = inhibition, usual class: inhibitors; AID 485314; 1.3% of 340,000 active; Pol beta primer extension/strand displacement, fluorescence kinetic; further: potency means the concentration at half of the fitted maximal effect; on the % scale 0 is the no-effect control and ±100 the full control effect
#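 Homogeneous kinetic assay of primer extension and strand displacement by 10 nM Pol beta, preincubated 15 min at room temperature with compound before 50 nM substrate (final) was added. Read at 0 and 10 min; four-parameter Hill fit.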
# An asterisk follows results filed as active; ? = inconclusive; nt = not tested or not shown; [ ] = dose if it differs, or a comment. Hits are enriched below; roughly 2.8% of the tested compounds scored in any of these assays. Unless noted, the call rests on the fitted dose curve; in most records, active means well fitted curve in the direction sought with a large enough effect; inconclusive means small, poorly fitted or top-dose-only effect, or another doubt; inactive means no such curve, though single readings can be large; an effect the other way counts as inactive or inconclusive.
SMILES,POLK inh,POLH inh,POLI inh,PI5P4K alpha inh,WRN helicase inh,POLB inh
Cc1cc(C)nc(NC(=O)CSc2nn(-c3ccccc3)c(=S)s2)n1,1%,10%,?,-4,?,40µM*
Cc1nnc2c3ccccc3nc(Nc3ccccc3C(=O)O)n12,-11%,79µM*,-13%,nt,nt,-28%
CC(=O)c1c(C)nc(-c2ccc(Cl)cc2)nc1N=CN(C)C,-16%,-15%,-1%,1,6%,35µM*
Cc1ccc2c(c1)c1c(c(=O)n(-c3ccccc3C)c(=O)n1Cc1ccccc1F)n2C,5%,-11%,5%,nt,nt,18%
CCN(CC)CCCNC(=O)c1nn(-c2ccc(C)cc2)c(=O)c2c1c1ccccc1n2C,-23%,nt,-3%,nt,nt,-1%
C#CCOCCOCCOCCNc1nc(N2CCN(C(=O)[C@H]([C@@H](C)CC)n3cc(CCC(=O)O)nn3)CC2)nc(N2CCN(C(=O)[C@H](CCCCN)n3cc(CCCC)nn3)CC2)n1,4%,-9%,16%,2,5%,nt
NS(=O)(=O)c1ccc(CCNC(=O)c2cc3ccccc3s2)cc1,?,28µM*,22µM*,4,2%[11.6 µM],45µM*
O=C(CSc1nc2c(cnn2-c2ccc(F)cc2)c(=O)[nH]1)Nc1ccccc1C(F)(F)F,-12%,-9%,?,nt,nt,7.9µM*
C#CCOCCOCCOCCNc1nc(N2CCN(C(=O)CCCCCCCCCCNC(=O)[C@H]([C@@H](C)CC)n3cc(CCCCCN)nn3)CC2)nc(N2CCN(C(=O)CCCCCCCCCCNC(=O)[C@H](CO)n3cc(CCCCCN)nn3)CC2)n1,-10%,-18%,?,-50*,56µM*,nt
COC(=O)C1=C(C(=O)OC)[C@@H]2N(C)c3ccc(OC)cc3[C@@]23C[C@@H](C(=O)OC)N(C(=O)c2cc(C)oc2C)C3=N1,-9%,-29%,27%,5,-5%,nt
CN1CCN(C2=C(Cl)C(=O)N(C3CCCCC3)C2=O)CC1,2%,-12%,-1%,nt,1%,6%
O=C(Nc1cc(C(F)(F)F)cc(C(F)(F)F)c1)c1ccc(Cn2cc(C(F)(F)F)ccc2=O)cc1,-13%,-30%,?,nt,-8%,1%
CC(=O)N1N=C(c2ccc(C)cc2)OC1c1ccc(Br)cc1 (stereo unspecified),-15%,-5%,62%,6,-7%[57.1 µM],5%
Cc1ccc(-n2c3nc(=O)n(C)c(=O)c-3cc3ccccc32)cc1,-2%,3%,24%,-1,-10%,-13%
O=C(NC(NC(=S)Nc1ccccc1C(=O)O)C(Cl)(Cl)Cl)c1ccccc1 (stereo unspecified),4%,-14%,53%,-58*,-31%[57.1 µM],33%
CC(C)NC(=O)c1ccc(N(Cc2ccc(Cl)cc2)S(C)(=O)=O)cc1,-7%,-24%,173%,-5,8%,6%
CC1=C(CCC(=O)O)c2cc3nc(cc4[nH]c(cc5[nH]c(cc1n2)c(C)c5C(C)O)c(C)c4C(C)O)C(C)=C3CCC(=O)O (stereo unspecified),20µM*,nt,nt,nt,nt,nt
CC1CCC(NC(=O)c2ccc3c(c2)N(Cc2cccc(F)c2)C(=O)c2ccccc2S3)CC1 (stereo unspecified),-15%[60.1 µM],?,89µM*,nt,nt,-30%
O=C1CCCC/C1=C\Nc1ccc(O)cc1,-3%,-3%,25µM*,nt,-4%,-4%
O=C(Nc1nc(-c2cccs2)cs1)c1ccc([N+](=O)[O-])o1,-13%,79µM*,?,?,-13%[11.6 µM],nt
CC1CCC/C(=C\Nc2ccc3c(c2)OCO3)C1=O (stereo unspecified),-5%,5%,12%,-16,4%,33%
Cc1cc(C(=O)CSc2nnc(-c3ccncc3)n2-c2ccccc2)c(C)n1C,-24%,?,18µM*,nt,?,45µM*
Cc1cccc2c1-c1sc(C(=O)Nc3cccc([N+](=O)[O-])c3C)cc1CO2,-9%,-6%,7%,3,-3%,0.2µM*
CC(=O)c1ccccc1NS(=O)(=O)c1cccc2nsnc12,79µM*,50µM*,45µM*,?,-4%[11.6 µM],25µM*
Cc1ccc(C(=O)N/N=C\c2ccc(-c3ccc(Cl)c(Cl)c3)o2)cn1,-20%,-30%,-19%,-6,-33%,20µM*
SMILES,POLK inh,POLH inh,POLI inh,PI5P4K alpha inh,WRN helicase inh,POLB inh
CCN1CCN(Cc2ccc(NC(=O)c3cc(NC(=O)c4cc(-c5ccc(OC)cc5)n[nH]4)cc(OC)c3)cc2C(F)(F)F)CC1,1%,-16%,3%,-67*,1%,-2%
COC(=O)C(C(=O)OC)c1ccccc1NC(=O)OCc1ccccc1,nt,nt,nt,-4,-6%,nt
Cc1nnc(SCC(=O)c2cc(C)n(C3CC3)c2C)s1,-14%,-4%,-6%,0,-7%,35%
COc1ccc(C2C=C(c3ccccc3)Nc3nc(NC(=O)/C=C/c4ccc(Cl)cc4)nn32)cc1 (stereo unspecified),5%,-24%,22%,nt,nt,-1%
O=C(O)c1cc(-c2ccco2)[nH]n1,-3%,?,-9%,-13,-5%,28µM*
CCCCOc1ccc(C2C(=O)N(C3CCCCC3)CC(=O)N2CCCC)cc1 (stereo unspecified),-2%[60.1 µM],-5%,18%,nt,nt,87%
CC1Cc2ccccc2N1S(=O)(=O)c1nnc(NC(=O)c2ccccc2)s1 (stereo unspecified),11%,-17%,8%,nt,nt,0%
COc1ccc(/C=N/NC(=O)c2cc(C34CC5CC(CC(C5)C3)C4)[nH]n2)cc1O,-8%,-21%,10%,-18,-18%,-14%
COCc1[nH]c(=S)c(C#N)cc1C(=O)OC,-36%,-2%,?,-62*,?,15%
O=C(NC(=S)Nc1c(Cl)ccc2nsnc12)c1ccco1,-24%,-4%,25µM*,-7,-18%,10%
